Screen size: about 52,000 compounds; about 4,300 (8.3%) were called active. The sample as a whole holds a higher share of actives than the screen did. A number with no mark means an inactive call. No stated cut-off is given here; in the data, active means survival mostly below about 52% (no sharp cut-off); inactive means mostly above about 56%.
What follows are molecules tested on DeltatarO mutant (assay: growth inhibition of S. aureus wild type versus tarO mutant, primary screen, teichoic acid synthesis inhibitors, RN4220, OD600 (AID 463173)). Conditions: OD600, 18 h, stronger effect = lower value, screened at 18.75 µg/mL (by protocol).

Row | SMILES | survival
1 | Cc1cc(=O)n(Cc2c(F)cccc2Cl)c2c1c(C)nn2-c1cccc(F)c1 | 77%
2 | O=C1CN(C(=O)COc2ccccc2)C(c2ccc(F)cc2)c2cc(Br)ccc2N1 (configuration not stated) | 33% (active)
3 | CN1C(=O)Cc2cc(S(=O)(=O)NCCc3ccccc3)ccc21 | 123%
4 | O=C(CCn1cnnn1)Nc1cc(C(F)(F)F)cc(C(F)(F)F)c1 | 69% (active)
5 | Cc1ccc(C)c(CN2CCC(CNC(=O)Cn3ncc4c([nH]c5ccccc54)c3=O)CC2)c1 | 70%
6 | O=C(c1ccccc1)c1ccccc1NC(=O)c1ccccc1C(=O)O | 67%
7 | CCOc1ccc(CNC(=O)c2ccc3c(Cl)c4c(nc3c2)CCCC4)cc1 | 75%
8 | c1ccc2c(c1)n1cnnc1c1nncn21 | 85%
9 | O=C(Nc1cc(-c2nc3ccccc3o2)ccc1Cl)c1ccc(Br)o1 | 54% (active)
10 | COc1ccc(OCC(=O)NC(Cc2c[nH]c3ccccc23)C(=O)O)cc1 (configuration not stated) | 60%
11 | O=C1C2=C(Nc3ccccc3SC2c2ccccc2C(F)(F)F)c2ccccc21 (configuration not stated) | 24% (active)
12 | Cc1ccc(S(=O)(=O)c2nnn3c2nc(N2CCCCC2)c2sccc23)cc1 | 104%
13 | CCOC(=O)C1CCN(C(=O)Cn2nc(CC)n3c(cc4sccc43)c2=O)CC1 | 134%
14 | COC(=O)c1ccc2c(c1)N(CC(=O)Nc1ccc(C)cc1Cl)C(=O)c1ccccc1S2 | 76%
15 | COC(=O)c1ccc2c(=O)n(CCCCCC(=O)N3CCN(c4cc(Cl)ccc4C)CC3)c(=O)[nH]c2c1 | 129%
16 | COc1ccc(N(C)C(C)=O)cc1 | 91%
17 | CCOc1cccc(C2c3c(oc4cc(C)c(C)cc4c3=O)C(=O)N2c2nc(C)c(C)s2)c1 (configuration not stated) | 74% (active)
18 | CCOc1ccccc1N(CC)C(=O)c1noc2c1COc1ccc(C)cc1-2 | 67%
19 | CCCCOC(=O)c1ccc(NC(=O)c2ccc3c(c2)CCN3S(C)(=O)=O)cc1 | 96%
20 | CCOC(=O)c1[nH]c2ccccc2c1NC(=O)c1cc(OCC)c(OCC)c(OCC)c1 | 97%
21 | CCN(CC)C(=O)CSc1nc2cc3c(cc2c(=O)n1CCCCCC(=O)NCc1ccc(OC)cc1)OCO3 | -1% (active)
22 | CC(=O)c1cccc(NC(=O)Cn2c(=O)c(CNc3ccc(C)cc3)cc3cc4c(cc32)OCCO4)c1 | 91%
23 | Cc1ccc(CNC(=O)c2sc3nc4n(c(=O)c3c2C)CCCCC4)cc1 | 53% (active)
24 | Cc1cccc(NC(=O)C(=O)NCCc2csc(-c3ccc(F)cc3)n2)c1C | 83%

Row | SMILES | survival
25 | NC(=O)C1CCN(S(=O)(=O)c2ccc(N3CCCCS3(=O)=O)cc2)CC1 | 116%
26 | O=C(CSc1cn(CC(=O)N2CCOCC2)c2ccccc12)Nc1ccccc1F | 88%
27 | Cc1ccc(NCc2cccn2-c2nnc(N3CCCCCC3)s2)cc1 | 78%
28 | O=C(Nc1cc(Cl)cc(Cl)c1)c1ccc(F)c(S(=O)(=O)N2CCN(c3ccccc3F)CC2)c1 | 84%
29 | COc1ccccc1N1CCN(S(=O)(=O)c2ccc(-c3ccno3)cc2OC)CC1 | 86%
30 | Cc1ccc(-c2nsc(NC(=O)c3oc4cc(C)c(Cl)cc4c3C)n2)cc1 | 74%
31 | Nc1nn(-c2ccccc2)nc1C(=O)OCc1ccccc1Br | 11% (active)
32 | CCc1ccc(C2=CC(c3cccc(C)c3)n3c(nc4ccccc43)N2)cc1 (configuration not stated) | 80%
33 | COc1ccc(Cl)cc1N(C)C(=O)c1ccc2c(=O)n3c(nc2c1)CCCCC3 | 76%
34 | Cc1nnc(SCC(=O)O)n1N | 114%
35 | O=S(=O)(c1ccc2ccccc2c1)n1nc(-c2ccco2)nc1NCc1ccc(F)cc1 | 106%
36 | COc1ccccc1C(=O)Nc1ccc(OCc2cc(=O)n3cc(C)sc3n2)cc1 | 130%
37 | Cc1ccc(CSCCC(=O)NCc2ccc(F)cc2Cl)cc1 | 118%
38 | CC(C)Cn1c(=O)c2ccccc2n2c(CCC(=O)Nc3cccc(Cl)c3)nnc12 | 88%
39 | Cc1ccc2c(c1)cc1c(=O)n(Cc3cccc(Cl)c3)nc(C)n12 | 89%
40 | Cc1ccc(-n2ncc(C(=O)NCc3ccco3)c2C2CCN(C(=O)OC(C)(C)C)CC2)cc1 | 94%
41 | CCOC(=O)CNC(=O)N1CCN(S(=O)(=O)c2ccc3c(ccn3C)c2)CC1 | 32% (active)
42 | Cc1ccc(-n2nc3c(N4CCC(C(=O)N5CCCCC5)CC4)nnc(C)c3c2C)cc1 | 85%
43 | CCc1ccc(CNC(=O)c2ccc3nc(C(C)C)oc3c2)cc1 | 82%
44 | Cc1ccc(Cc2nc3ccccc3nc2SCC(=O)Nc2cccc(C(F)(F)F)c2)cc1 | 67%
45 | CCOC(=O)c1nc(Nc2ccc(C(C)=O)cc2)c2ccccc2n1 | 49%
46 | Cc1ccc2cccc(NC(=O)c3ccc(-c4cccc([N+](=O)[O-])c4)o3)c2n1 | 67%
47 | Cc1ccn2c(Nc3ccc4c(c3)OCCO4)c(-c3ccc(Cl)s3)nc2c1 | 102%

From PubChem BioAssay AID463173 (ICCB-Longwood Screening Facility, Harvard Medical School, 2010)
